Results as given in the supplement of paper PMC6555819.

How the values were obtained:
Assay in all cases: PBM binding z-score (relative to random genomic background probes); higher = stronger binding; sequences stand for … in GC…GCGATTGACAGCGTAGAATGAAGG
[1] = system: FXR:RXRa (NR concentration 270 nM, RXRa partner concentration 90 nM)
Method in brief: (§1)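 Regression normalization was applied to scanned fluorescence from custom Agilent 4×180K protein-binding microarrays. Before scanning, arrays were incubated 1 h with ligand-free nuclear receptor dimers, and binding was detected with antibodies against each partner (one per run). Binding z-scores use the random background probes as reference.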

[2] = system: LXRa:RXRa (NR concentration 270 nM, RXRa partner concentration 90 nM)
Method in brief: as §1

[3] = system: LXRa homodimer (NR concentration 270 nM)
Method in brief: as §1

[4] = system: LXRb:RXRa (NR concentration 270 nM, RXRa partner concentration 90 nM)
Method in brief: as §1

[5] = system: LXRb homodimer (NR concentration 270 nM)
Method in brief: as §1

[6] = system: PPARa:RXRa (NR concentration 270 nM, RXRa partner concentration 90 nM)
Method in brief: as §1

[7] = system: PPARg:RXRa (NR concentration 180 nM, RXRa partner concentration 90 nM)
Method in brief: as §1

[8] = system: PPARg:RXRa 270nM:90nM, anti-RXR (NR concentration 270 nM, RXRa partner concentration 90 nM)
Method in brief: as §1

[9] = system: PPARg:RXRa 30nM:10nM, anti-RXR (NR concentration 30 nM, RXRa partner concentration 10 nM)
Method in brief: as §1

[10] = system: PPARg:RXRa 90nM:30nM, anti-RXR (NR concentration 90 nM, RXRa partner concentration 30 nM)
Method in brief: as §1

[11] = system: PPARg:RXRa DBDmut IVT, anti-RXR (DBD mutation: RXRa K156A/R161A, NR concentration 270 nM, RXRa partner concentration 90 nM)
Method in brief: as §1

[12] = system: PPARg:RXRa IVT, anti-PPARg (NR concentration 270 nM, RXRa partner concentration 90 nM)
Method in brief: as §1

[13] = system: PPARg DBDmut:RXRa IVT, anti-PPARg (DBD mutation: PPARg1 K132A/R137A, NR concentration 270 nM, RXRa partner concentration 90 nM)
Method in brief: as §1

[14] = system: PPARg DBDmut IVT, anti-PPARg (DBD mutation: PPARg1 K132A/R137A, NR concentration 270 nM)
Method in brief: as §1

[15] = system: PPARg homodimer (NR concentration 180 nM)
Method in brief: as §1

[16] = system: PXR:RXRa (NR concentration 270 nM, RXRa partner concentration 90 nM)
Method in brief: as §1

[17] = system: PXR homodimer (NR concentration 270 nM)
Method in brief: as §1

[18] = system: RARa:RXR (NR concentration 270 nM, RXRa partner concentration 90 nM)
Method in brief: as §1

[19] = system: RARa homodimer (NR concentration 270 nM)
Method in brief: as §1

[20] = system: RARb:RXRa (NR concentration 270 nM, RXRa partner concentration 90 nM)
Method in brief: as §1

Row | Sequence | PBM binding z-score [1] | PBM binding z-score [2] | PBM binding z-score [3] | PBM binding z-score [4] | PBM binding z-score [5] | PBM binding z-score [6] | PBM binding z-score [7] | PBM binding z-score [8] | PBM binding z-score [9] | PBM binding z-score [10] | PBM binding z-score [11] | PBM binding z-score [12] | PBM binding z-score [13] | PBM binding z-score [14] | PBM binding z-score [15] | PBM binding z-score [16] | PBM binding z-score [17] | PBM binding z-score [18] | PBM binding z-score [19] | PBM binding z-score [20]
1 | TATCCTAGGTCATGGGCCAGTATACCACGCGAAC | 5 | 5.58 | 3.83 | 3.5 | 1.69 | 4.57 | 5.5 | 5.51 | 3.05 | 4.89 | 4.23 | 5.29 | 1.4 | 1.68 | 1.22 | 2.25 | 0.762 | 2.93 | 1.01 | 4.06
2 | CTCGAAAGGTCGGTTTAGGTGAGTATACGGATAA | 2.13 | 1.54 | -0.093 | 1.7 | 0.329 | 2.44 | 0.282 | 1.04 | -0.0408 | 0.683 | 0.133 | 0.896 | 0.666 | 0.13 | 1.29 | 1.51 | 0.344 | 1.64 | 0.736 | 2.66
3 | ACTTACGGGTCAACGAGGTTCTAGCACGCGTATA | 6.65 | 4.04 | 0.325 | 3.66 | 0.336 | 5.59 | 5.12 | 4.83 | 1.82 | 3.67 | 3.33 | 3.8 | 1.11 | 0.889 | 2.64 | 4.32 | 0.435 | 4.17 | 0.866 | 4.12
4 | GCATACAGGTAATACAAGGTGAAAGTCCGATTGT | 0.599 | 2.17 | 0.595 | 0.711 | -0.363 | 1.3 | 0.859 | 0.843 | 0.676 | 0.712 | 0.771 | 1.43 | 0.568 | -0.128 | 0.379 | 0.708 | 0.62 | 1.48 | 0.481 | 0.594
5 | ACTCGGAGGACGAAGGTCAGAGCTACGCCAGTGA | 0.736 | 1.2 | -0.109 | 0.941 | -0.551 | 2.3 | 2.67 | 3.52 | 1.07 | 3.02 | -0.0159 | 0.85 | -1.22 | -0.524 | 1.01 | 1.4 | -0.0782 | 1.77 | 0.154 | 2.81
6 | CCTCGGAGGATAACAGGAGGTCAGAGCTGCCAGA | 0.758 | 2.44 | 2.34 | 1.24 | -0.35 | 1.61 | 0.275 | -0.114 | -0.739 | -0.596 | -0.616 | 0.0476 | -0.938 | -1.92 | 1.75 | 1.78 | 0.657 | 2.39 | 0.565 | 1.99
7 | GCGACCGGGGCATCAGCAGGTTACCATAACTTAA | 0.256 | 0.277 | -0.271 | 0.643 | -0.263 | 1.17 | 0.512 | -0.0952 | -0.743 | -0.899 | 0.0389 | 0.384 | -1.59 | -1.19 | 0.373 | 0.411 | -0.173 | 0.981 | -0.42 | 1.3
8 | TAGCCCAGGTCATTGGGCCAGTATAGTACGCATC | 4.84 | 3.77 | 0.677 | 2.25 | -0.127 | 4.22 | 3.72 | 3.93 | 0.844 | 2.6 | 1.36 | 3.68 | -0.318 | -0.214 | 1.51 | 2.71 | 0.0159 | 3.06 | -0.165 | 3.71
9 | AGAATGAGGTTATACGTAGATTAGGGAAGAAAGT | 2.38 | 1.89 | 0.103 | 1.74 | 0.111 | 3.21 | 2.37 | 2.4 | 0.937 | 1.76 | 3.81 | 2.24 | 1.48 | 1 | 0.912 | 1.38 | 0.713 | 1.72 | 0.516 | 1.63
10 | ACTTACGGGTCAACGAGGTTATACCACGCGTATA | 6.87 | 5.39 | 1.14 | 4.59 | 0.838 | 5.83 | 5.59 | 5.57 | 1.82 | 4.26 | 3.73 | 3.99 | 1.8 | 1.74 | 2.9 | 5.43 | 4.36 | 5.72 | 1.26 | 4.34
11 | ATCTCCAGGTAAAGATAGTTCAGTGAATGCAAAT | 0.234 | 4.39 | 0.615 | 0.852 | 0.602 | 0.316 | 0.194 | 0.28 | 0.232 | -0.042 | 0.28 | 0.419 | 1.11 | 1.09 | 0.798 | 1.1 | 1.1 | 0.0525 | 1.34 | 0.907
12 | CCTACTGGTCCATTCAGAGGTCATTGATCATATG | 2.73 | 4.6 | 7.06 | 3.9 | 1.12 | 3.32 | 0.652 | 1.92 | 0.224 | 1.05 | 0.337 | 1.32 | -0.102 | 0.307 | 3.17 | 4.52 | 4.29 | 4.42 | 1.99 | 2.89
13 | TCTTGTAGAACAACAGGAGGTTAAGAAAGATCGA | 0.0476 | 1.07 | -0.0587 | 0.901 | -0.216 | 1.28 | 0.33 | 1.56 | 2.79 | 2.15 | 2.21 | 0.963 | 0.603 | 0.55 | 0.00875 | 0.716 | 0.0491 | 0.961 | 0.174 | 0.469
14 | TCGAGTAGGTTACTCGGGGCATTCAGCCAACATA | 0.333 | 0.921 | -0.382 | 0.814 | -0.722 | 1.13 | 0.392 | 1.33 | 1.41 | 0.94 | 3.23 | 2.79 | -0.543 | -0.378 | -0.112 | 0.641 | -0.427 | 0.651 | -1.03 | 0.57
15 | TCTATTAGCTGATTAGGGCAACCGAAACAGCGGA | 0.113 | -0.201 | -0.333 | -0.12 | -0.075 | 0.627 | -0.00749 | 1.41 | 2.86 | 2.13 | 1.49 | 1.49 | 0.731 | 0.319 | -0.183 | -0.0443 | -0.871 | 0.252 | -0.337 | 0.444
